The other results are listed elsewhere or left out. Results filed as inconclusive are left out. Activity calls are given as the source filed them. The call rests on the fitted dose curve; in most records, active means well fitted inhibition curve with a large enough effect; inconclusive means small, poorly fitted or top-dose-only effect; inactive means flat fitted curve, though single readings scatter.
target: Histone-lysine N-methyltransferase EHMT2 (Homo sapiens) (UniProt Q96KQ7); experiment: qHTS Assay for Inhibitors of Histone Lysine Methyltransferase G9a: Hit Confirmation; settings: G9a H3K9 monomethylation, AlphaScreen, 2 h; further: nearly all actives have a fitted effect of over 65% in size
Sequence (Q96KQ7 913-1193 limits assumed): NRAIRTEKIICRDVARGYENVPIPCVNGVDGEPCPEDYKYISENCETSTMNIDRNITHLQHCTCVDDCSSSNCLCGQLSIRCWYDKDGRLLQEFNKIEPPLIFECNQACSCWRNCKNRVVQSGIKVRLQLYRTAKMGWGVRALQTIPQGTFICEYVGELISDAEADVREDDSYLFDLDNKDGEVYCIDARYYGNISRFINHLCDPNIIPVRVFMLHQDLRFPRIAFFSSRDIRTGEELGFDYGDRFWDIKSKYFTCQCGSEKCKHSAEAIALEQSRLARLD
From the text: Methylated lysines, on the N-terminal tails of histone proteins serve as epigenetic markers to recruit factors that can then modify local chromatin structure to lead to functional consequences. G9a and other members of the SUV39 family of the SET domain-containing superfamily of histone lysine methyltransferases (HMT) have been identified to specifically methylate Lys9 of histone H3 (H3K9). G9a catalyzes the mono- and di-methylation of H3K9 in mammalian euchromatic regions, where the resulting H3K9me2 is indicative of transcriptional repression. […] The inhibition of G9a will result in transcriptional activation and work synergistically with DNA methyltransferase and histone deacetylase inhibitors, to kill cancer cells. This qHTS assay for identification of G9a inhibitors is a chemiluminescence based AlphaScreen (PerkinElmer). Methylation of biotinylated-histone peptide is measured through specific antibody-based detection, in conjunction with streptavidin-coated donor and anti-IgG antibody-coated acceptor beads. The method is particularly well suited for detection of inhibitors acting by the desired histone peptide competitive mechanism and is applicable to testing other HMTs. Although AlphaScreen has significant advantages with its utility in a variety of epigenetic target assays, the primary screening data provided in this deposition should be used with caution due to the prevalence of screening artifacts. An AlphaScreen counterscreen is highly recommended to be run against any putative actives to eliminate non specific artifacts. Alternatively, one can use other AlphaScreen assays in PubChem to filter out promiscuous hits. Quinn et al. A chemiluminescence-based method for identification of histone lysine methyltransferase inhibitors. Mol Biosyst 6(5): 782-8. 2010. PMID: 20567762 [2] Baell,Holloway. New substructure filters for removal of pan assay interference compounds (PAINS) from screening libraries and for their exclusion in bioassays. J Med Chem. 53(7):2719-40. 2010. PMID: 20131845 NIH Chemical Genomics Center [NCGC] NIH Molecular Libraries Probe Production Network [MLPCN] MLPCN Grant: MH084681-02 Assay Submitter (PI): Structural Genomic Consortium - Toronto, Peter Brown
To each well, 2 uL of HMT enzyme (final 20 nM) will be added using a nanoliter dispenser. The G9a- and GLP-inhibitor BIX-01294 will be used as an intraplate control, with a 16-point titration in duplicate. A Kalypsys pin-tool will be employed to transfer 23 nL of library compound solution in DMSO to each well. Following a 15 min incubation of enzyme with compounds at room temperature, 1 uL mixture of b-H3K9 peptide substrate (final 500 nM) and SAM cofactor (final 20 uM) will be added. Reactions are allowed to proceed at room temperature for 2 hours. Methylated b-H3K9 peptide product is detected with 0.5 ug/mL rabbit polyclonal anti-monomethyl histone H3K9 antibody (Abcam Inc., Cambridge, MA) and 20 ug/mL each streptavidin-coated donor and anti-rabbit IgG acceptor AlphaScreen beads. Antibody and beads will be added in a 1 uL dispense, for a final volume of 4 uL, and plates will be incubated protected from the light for 10 min at room temperature. Microplates will then be read on an EnVision multilabel plate reader using the 1,536 plate HTS AlphaScreen aperture (excitation time 80 ms, measurement time 240 ms).
Potency means the concentration at half of the fitted maximal effect.

Potency, active:
CCc1ccc(NC2Nc3cc(C)nn3S2)cc1 (stereo unspecified) 1.78 µM
CCOc1ccc(NC(=O)c2c(NC(=O)Cc3ccccc3)sc3c2CCCCC3)cc1 4.57 µM
CCOC(=O)c1ccc(NC(=O)CSc2ncccn2)cc1 0.632 µM
Cc1ccccc1C(=O)Nc1ccc(N2CCCCCC2)cc1 2.83 µM
CCOC(=O)N1CCN(C(c2cccnc2)c2ccc3cccnc3c2O)CC1 (stereo unspecified) 0.159 µM
Cc1ccc(-c2cnc(NCc3ccc(C(C)C)cc3)n2C)cc1 31.6 µM
c1ccc(-c2nnc3n2NC(c2ccc4c(c2)OCO4)S3)cc1 (stereo unspecified) 0.178 µM
CCOC(=O)c1c(NC(=O)COc2cc(C)ccc2C(C)C)sc(C)c1C 5.64 µM
CCOC(=O)c1ccc(-n2c(CCC(=O)O)ccc2-c2ccccc2)cc1 31.6 µM
CCn1c(SCC(=O)Nc2cccc(F)c2)nnc1-c1cc2cc(Br)ccc2o1 5.01 µM
COCCCNCC(=O)Nc1sc(C)c(C)c1C(=O)OC 31.6 µM
CCOc1ccc(NC(=O)c2c(NC(=O)Cc3ccccc3)sc3c2CCC(C)C3)cc1 (stereo unspecified) 2.57 µM
CCCCNC(=O)CSc1nc2ccc(NC(=O)CSc3nnc(N)s3)cc2s1 1.42 µM
CC(NC(=O)c1ccco1)C(=O)Nc1nc(-c2ccccn2)cs1 (stereo unspecified) 7.96 µM
CCc1ccc(Nc2ncc3c(n2)CC(c2ccco2)CC3=O)cc1 (stereo unspecified) 31.6 µM
CCOC(=O)N1CCc2c(sc(NCc3cccc(F)c3)c2C(=O)Nc2ccccc2OCC)C1 4.57 µM
